By AC50 is commonly meant the concentration at which the activity in the assay is half-maximal.

Structures are written as SMILES. Inconclusive results are not listed. Active and inactive are the calls of the source. Rule for the calls, unless noted: active = hit-call score of the fitted dose curve at least 0.9, where 1 is the maximum; inconclusive = response in the unintended direction; inactive = score below 0.9.

We go through nine compounds from PubChem BioAssay (EPA / NIEHS).

The nature of assay [1]: STM_H9_OrnithineISnorm_perc: Stemina devTOX quickPredict H9 human embryonic stem cell (hESC)-based Assay for Ornithine (ORN) Metabolite Biomarker, Normalized (AID 2283712; active = hit-call score of the fitted dose curve at least 0.9, where 1 is the maximum; inactive = score below 0.9;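 note: ornithine released into spent medium during last day measured by mass spectrometry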). In short, it runs like this:
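Metabolite endpoint from spent media of pluripotent H9 cells treated 72 h with daily re-feeding; ornithine measured by UPLC-HRMS against its 13C spike-in and referenced to the median 0.1% DMSO vehicle response.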

Assay [2] in a line: STM_H9_CystineISnorm_perc: Stemina devTOX quickPredict H9 human embryonic stem cell (hESC)-based Assay for Cystine (CYSS) Metabolite Biomarker, Normalized (AID 2283713; active = hit-call score of the fitted dose curve at least 0.9, where 1 is the maximum; inactive = score below 0.9). In short, it runs like this: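 Normalized cystine level in conditioned medium from the final 24h of a 72h treatment of pluripotent H9 cells (daily media and compound renewal). Quantified by UPLC-HRMS with C13-labeled internal standard; scaled to median of 0.1% DMSO vehicle wells.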

Assay [3] in a line: STM_H9_OrnCyssISnorm_ratio: Stemina devTOX quickPredict H9 human embryonic stem cell (hESC)-based Assay for Ornithine (ORN):Cystine (CYSS) Ratio (AID 2283714). The gist of the method: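 H9 hESC, 72h, q24h re-dose; last-day media → acetonitrile deproteinization → UPLC-HRMS. ORN:CYSS ratio from isotope-normalized EIC areas, vs 0.1% DMSO; MTX references on each plate.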
Assay [4] in a line: Tanguay_ZF_120hpf_ActivityScore_legacy: (Legacy) Oregon State University Tanguay Lab 120 Hour Post-fertilization zebrafish Assay Score for Activity (AID 2283742).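 For AC50: dechorionated Tropical 5D wild-type zebrafish embryos held singly per well; static exposure from 6 hpf until 120 hpf at 28 °C.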 In short, it runs like this: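 In this whole-embryo screen, dechorionated zebrafish were exposed from 6 hpf until 120 hpf at 28C under a 0.64% DMSO vehicle. Developmental malformations and death were recorded by brightfield microscopy as binary endpoints.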

Assay [5] can be described thus: ArunA_CellTiter_hNP: Viability Assessment in the ArunA Biomedical's Oris Neural Crest (hNC) Cell Migration Assay (AID 2283753). The gist of the method: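 Viability read with CellTiter 96 Aqueous One after 72 h chemical exposure of human hNP1 neuroprogenitors, which were plated on Matrigel in LIF/bFGF medium 16 h beforehand. Endpoint fitted in positive direction relative to DMSO.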

Assay [6] in a line: ArunA_Migration_hNP: ArunA Biomedical's Oris Neuroprogenitor (hNP) Cell Migration Assay (AID 2283754). The gist of the method: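 Readout is calcein-AM fluorescence (ex494/em517) of cells migrating into the detection zone, relative to DMSO. hNP1 cells (H9-derived) grown on Matrigel behind stoppers 16 h, then stoppers pulled and chemical applied 72 h; cytochalasin D as control.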

Assay [7] can be described thus: ArunA_Migration_hNC: ArunA Biomedical's Oris Neural Crest (hNC) Cell Migration Assay (AID 2283755). The gist of the method: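 Calcein-AM fluorescence (ex494 nm/em 517 nm) in the stopper-defined detection zone quantifies migration of hNC cells after 72 h chemical exposure; 60,000 cells/well plated on Matrigel with LIF and bFGF, 16 h pre-incubation. DMSO baseline.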

Assay [8] can be described thus: ArunA_NOG_NucleusCount: ArunA Biomedical's Neurite Outgrowth (NOG) Assay for Nucleus Count (AID 2283756). In short, it runs like this: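 Viable neuron count, from Hoechst nuclei passing size and intensity gates, imaged at 20x on differentiated H9-derived human neurons. Exposure lasted 48 h from seeding; activity was scored relative to DMSO.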
Assay [9] in a line: ArunA_NOG_NeuriteLength: ArunA Biomedical's Neurite Outgrowth (NOG) Assay for Neurite Length (AID 2283757). The gist of the method: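 Total neurite length per neuron, from traced βIII-tubulin-labelled processes longer than 10 um on viable Hoechst-gated cells, was scored as decrease from DMSO. Cells were hESC (H9)-derived neurons given 48 h chemical exposure immediately after seeding.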

The nature of assay [10]: ArunA_NOG_NeuritesPerNeuron: ArunA Biomedical's Neurite Outgrowth (NOG) Assay for Neurites Per Neuron (AID 2283758). In short, it runs like this: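 Differentiated human H9-derived neurons exposed to chemicals for 48 h from seeding, then stained with Hoechst and βIII-tubulin/DyLight 488. Automated imaging counted neurites (processes >10 um) per valid neuron; loss of signal versus DMSO scored.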

The nature of assay [11]: ArunA_NOG_BranchPointsPerNeurite: ArunA Biomedical's Neurite Outgrowth (NOG) Assay for Branch Points Per Neurite (AID 2283759). In short, it runs like this:
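Automated image analysis traced neurites (processes >10 um) from valid cell bodies after Hoechst and βIII-tubulin staining. hNN cells from H9 embryonic stem cells, 48 h exposure. Fitted bidirectionally against DMSO.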

The nature of assay [12]: ACEA_AR_agonist_AUC_viability: ACEA Biosciences xCELLigence Real-Time Cell Analysis on Androgen Receptor Agonism for Viability (AID 2283775).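 For AC50: viability read 80 hours after compound addition.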 The gist of the method: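 Viability endpoint from xCELLigence impedance in 22Rv1 prostate cells at 80 h. Eight-point series, 100 uM maximum final.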
Assay [13] in a line: ACEA_AR_antagonist_AUC_viability: ACEA Biosciences xCELLigence Real-Time Cell Analysis on Androgen Receptor Antagonism for Viability (AID 2283776).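 Note: 22Rv1 human prostate cancer cells growing on impedance electrode plates; area under impedance growth curve at 80 h after dosing as viability; hits lower the growth signal relative to DMSO meaning cytotoxicity.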 The gist of the method:
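Viability endpoint from label-free cell-index monitoring: 22Rv1 cultures treated with an eight-point 1:4 dilution series starting at 100 uM final, AUC at 80 h fitted against DMSO.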

The nature of assay [14]: CEETOX_H295R_MTT_cell_viability: Viability Assessment in the CeeTox HT-H295R MTT Assay (AID 2283718; active = hit-call score of the fitted dose curve at least 0.9, where 1 is the maximum; inactive = score below 0.9). The gist of the method: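 H295R cells prestimulated 48 h with 10 uM forskolin, then exposed 48 h to test chemical (0.1% DMSO final). Viability by MTT (0.5 mg/ml, 4 h, 37 C), absorbance 570/650 nm; percent change versus DMSO, bidirectional fit.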

Turning to `CCCCC(CC)COP(=O)(OCC(CC)CCCC)OCC(CC)CCCC` (stereo not drawn), the outcome in assay [1], in [2], in [3], in assay [4], in assay [5] and in assay [6] was inactive. Moreover, the call in [7], in [8], in [9], in [10] and in assay [11] was inactive. Further, the values for the AC50 in [12] and in assay [13] were 17.6 µM (active) and 16.8 µM (active), respectively.
On to `CCCCCCCCCC[N+](C)(C)[O-]`, for which the outcome in assay [1], in [14], in assay [4], in assay [12] and in [13] was inactive. The AC50 in assay [2] is 25 µM (active); in assay [3] it was 22.1 µM (active).
Regarding `CC(C)OC(=O)C(C)(C)Oc1ccc(C(=O)c2ccc(Cl)cc2)cc1`, the result in assay [1], in assay [2] and in assay [4] was inactive. Besides, the AC50 in assay [12] is 35.4 µM (active); in assay [13], 41.2 µM (active).
For the compound `CC(COCC(C)OC(=O)c1ccccc1)OC(=O)c1ccccc1` (stereo not drawn), the outcome in [1], in [2], in assay [14], in assay [4] and in [13] was inactive.
Take `O=C(Oc1ccccc1)c1cccc(C(=O)Oc2ccccc2)c1`: the result in assay [1], in [2], in assay [14], in assay [4] and in [13] was inactive.
On to `CCC(C)N(C)C(=O)c1cc2ccccc2c(-c2ccccc2Cl)n1` (stereo not drawn), for which the outcome in assay [1], in [2], in assay [14] and in [4] was inactive. Also, the AC50 in assay [12] is 45.7 µM (active); in assay [13], 40.9 µM (active).
Consider `CC(=O)S[C@H](C(=O)N[C@H]1Cc2ccccc2[C@H]2CCC[C@@H](C(=O)O)N2C1=O)C(C)C`, for which the outcome in assay [1], in assay [2], in [4], in [12] and in [13] was inactive.
For `Cc1cn([C@H]2C=C[C@@H](CO)O2)c(=O)[nH]c1=O`, the outcome in assay [1], in assay [2], in [3], in assay [4] and in [12] was inactive. Also, in assay [13], the AC50 was 19.7 µM (active).
`NC(=Nc1ccccc1)Nc1ccccc1`: the outcome in [1], in assay [2], in assay [14], in assay [12] and in [13] was inactive. The AC50 in assay [4] was 0.00546 µM (active).
